The values that follow come from PubChem BioAssay AID540276 (National Center for Advancing Translational Sciences (NCATS), 2011).

SMILES strings stand for the structures. Values joined by “and” are separate entries in the source; they are usually repeats but may differ in a detail not shown here. Equal entries are not always repeated. Screen size: about 300,000 compounds; about 5,400 (1.8%) were called active. Not shown: some 28% with an inconclusive outcome. Calls follow the shape of the full dose curve; tested in HEK293 cells. The full list was thinned out, with actives kept by preference. The source holds several records for some structures; these can differ, active in one and inactive in another.
% is scaled to controls: 0 for no effect and ±100 for the full control effect; potency is read from the fitted curve at half-maximal effect.

A short description of the experiment: qHTS for inhibitors of binding or entry into cells for Marburg Virus. To be noted: Marburg virus pseudotyped entry inhibition, cell reporter; series mostly up to 37.8 µM; activity change, negative = inhibition: at the top concentration. For orientation: In qHTS, concentration-response curves come from the screen itself.
As for `CCOc1ccc2nc(N(CCN(C)C)C(=O)c3ccc4ccccc4c3)sc2c1`, the “activity change, negative = inhibition” value was -10.7% [at 46.1 µM] (inactive).
`Cc1cc(O)cc(O)c1C(=O)Cc1cnn(-c2ccccc2)c1`: the “activity change, negative = inhibition” value is 17.8% (inactive).
On to `C/C(=N\Nc1ccccc1)c1cccs1`, for which the “activity change, negative = inhibition” value was 7.15% [at 46.1 µM] (inactive).
Regarding `Oc1ccc(N2CCN(C(=S)NCc3ccccc3)CC2)cc1`, the Potency is 3.16 µM (active).
For `COc1ccc(Cl)cc1NC(=O)c1cccc(N2C(=O)C3CC=CCC3C2=O)c1` (stereo not given), the “activity change, negative = inhibition” value was -11.5% (inactive).
Same read-out and setting: the result for `O=c1c2cc3c(=O)n(CC4CCCO4)c(=O)c3cc2c(=O)n1CC1CCCO1` (stereo not given) reads -3.19% (inactive).
`Cc1ccc(NC(=O)CCCNC(=O)c2ccc(Cl)cc2)cc1S(=O)(=O)N1CCCCC1`: the “activity change, negative = inhibition” value is -11% (inactive).
On the same count and under the same terms, for `Cc1cc(N/C=C\C(=O)c2cccc3ccccc23)no1` the value was 2.44% (inactive).
Consider `Cc1ccc(NC(=O)c2cc(-c3ccc(C)o3)nc3ccccc23)nc1`, for which the “activity change, negative = inhibition” value was -6.53% (inactive).
For the molecule `Nc1ncnc2c1cnn2C1CC(O)C(CO)O1` (stereo not given), the “activity change, negative = inhibition” value was 18.4% (inactive).
On to `COC(=O)c1ccc(CSc2nc3ccccc3c(=O)n2-c2cccc(OC)c2)o1`, for which the Potency entry is “inactive”.
For the molecule `Oc1cc2c(cc1O)CN(C(=S)NCCc1ccc(Cl)cc1)CCC2`, the Potency entry is “inactive and 355 nM (active)”.
Consider `CC1CCCCC1NC(=O)Cn1c(=O)cnc2ccccc21` (stereo not given), for which the “activity change, negative = inhibition” value was 14.6% [at 46.1 µM] (inactive).
Regarding `Cn1c(=O)c2c(nc(NCCNC(=O)c3ccco3)n2Cc2ccccc2F)n(C)c1=O`, the “activity change, negative = inhibition” value was -2.49% [at 46.1 µM] (inactive).
In the case of `C/C(=N\NC(=O)C1(C)CC1(Br)Br)c1ccc(C)cc1C` (stereo not given), the “activity change, negative = inhibition” value is -12.7% (inactive).
On the same count and under the same terms, the result for `COc1cc(OC)cc(C(=O)Nc2nnc(SCC(=O)NCC3CCCO3)s2)c1` (stereo not given) reads 29.5% (inactive).
The same measure, in the same setting: for `Cc1cc(F)ccc1NC(=S)NCCc1ccccc1` the value was 6.16% [at 46.1 µM] (inactive).
`O=C(Nc1ccc(S(=O)(=O)N2CCOCC2)cc1)C1CCN(S(=O)(=O)c2ccc(Cl)cc2)CC1`: the “activity change, negative = inhibition” value was 3.31% (inactive).
In the case of `N#CC1(Nc2ccc(-c3ccc(Cl)cc3)cc2)CCCC1`, the “activity change, negative = inhibition” value is 17% (inactive).
Consider `COc1ccc(-c2nc3cc([N+](=O)[O-])ccc3o2)cc1OC`, for which the “activity change, negative = inhibition” value was -1.31% [at 46.1 µM] (inactive).
On to `CCc1cccc(C)c1NC(=S)N(CCCN1CCN(C)CC1)Cc1cccs1`, for which the Potency was 10 µM (active).
With `Cc1ccc(Nc2nnc(SC(C)C(=O)NC3CC3)s2)cc1` (stereo not given), the “activity change, negative = inhibition” value is 11.7% (inactive).
Consider `O=C(COC(=O)c1ccc(O)cc1O)NC(=O)c1ccccc1`, for which the “activity change, negative = inhibition” value was 8.59% [at 46.1 µM] (inactive).
Same read-out and setting: the result for `COc1ccc(Cc2nc3ccc(C(=O)NCC4CCOCC4)cc3o2)cc1OC` reads 1.26% (inactive).
The same measure, in the same setting: for `O=C(Cc1ccc(NC(=O)C2CCCN(C(=O)CCc3ccccc3)C2)cc1)Nc1ccc(C(=O)N2CCOCC2)cc1` (stereo not given) the value was -0.35% (inactive).
Regarding `COc1ccc(CCNC2=C(Cl)C(=O)N(Cc3ccccc3)C2=O)cc1OC`, the Potency is 11.2 µM (active).
In the case of `CC(=O)Nc1ccc(S(=O)(=O)Nc2cc(C)cn(Cc3ccc(C)cc3)c2=O)cc1`, the “activity change, negative = inhibition” value is -2.78% [at 46.1 µM] (inactive).
On the same count and under the same terms, for `O=C(CC1SC(N2CCCC2)=NC1=O)Nc1ccc(C(=O)NCCc2ccc(F)cc2)cc1` (stereo not given) the value was 16.2% (inactive); for `Cc1nc2ccccc2c(C(=O)O)c1-c1ccccn1`, 17.2% [at 46.1 µM] (inactive); for `CN(Cc1ccc(F)cc1)C(=O)CN1C(=O)c2ccccc2S1(=O)=O`, 1.59% (inactive).
On to `Cc1ccc(NC(=O)COc2coc(CN3CCc4ccccc4C3)cc2=O)cc1Cl`, for which the “activity change, negative = inhibition” value was 13.1% (inactive).
For the molecule `O=C(CCn1nnnc1CN1CCOCC1)N1CCC(c2ccccc2Cl)C1` (stereo not given), the “activity change, negative = inhibition” value was -5.89% (inactive).
In the case of `Cc1cc(C(=O)NNC(=O)c2cccc(S(=O)(=O)N3CCOCC3)c2)c2ccccc2n1`, the “activity change, negative = inhibition” value was -20.8% [at 46.1 µM] (inactive).
As for `COc1ccc2[nH]c3nc(SCC(=O)NC4CC4)nnc3c2c1`, the “activity change, negative = inhibition” value is 10.1% [at 46.1 µM] (inactive).
For the molecule `Cc1cccc(N(C)C(=O)c2cc3c(=O)[nH]c4ccc(C)cc4c3s2)c1`, the Potency was 3.55 µM (active).
On to `CCCC(=O)Nc1ccc(C(=O)N/N=C/c2ccc[nH]2)cc1`, for which the Potency is 7.08 µM (active).
For the molecule `O=C(NN=CC=Cc1ccccc1)C(O)C(O)C(=O)NN=CC=Cc1ccccc1` (stereo not given), the “activity change, negative = inhibition” value was -3.95% (inactive).
For the molecule `CCc1ccc(NC(=O)CN2C(=O)C(c3ccccc3)=NC23CCCCCC3)cc1`, the “activity change, negative = inhibition” value was -30.3% [at 46.1 µM] (inactive).
Take `Cc1ccc(NC(=O)CSc2nc(=O)n(CCN(C)C)c3c2CCCC3)c(C)c1`: the “activity change, negative = inhibition” value is 21.1% (inactive).
`CCOc1ccc(CN2CCN(Cc3ccon3)CC2CCO)cc1` (stereo not given): the “activity change, negative = inhibition” value is -4.65% [at 46.1 µM] (inactive).
Still for that read-out and setting: for `O=C(NNC(=O)c1ccc(Cl)nc1)c1ccc(Br)cc1` the value was -3.9% [at 46.1 µM] (inactive); for `CN1CCN(C(=O)c2cnn(-c3ccccc3)c2NC(=O)c2ccc([N+](=O)[O-])cc2)CC1`, 12.4% [at 46.1 µM] (inactive).
Regarding `COc1cc(/C=N/NC(=O)Nc2ccccc2)ccc1OCCOc1ccccc1C`, the Potency was 2.31 µM (active).
Turning to `CCCC(O)(c1ccccc1)C(c1ccccc1)c1ccccn1` (stereo not given), the “activity change, negative = inhibition” value was -15.5% [at 46.1 µM] (inactive).
With `CC1CN(Cc2ccco2)C(=S)N(c2ccccc2)C1=O` (stereo not given), the “activity change, negative = inhibition” value is 18.1% (inactive).
Consider `COc1ccc(S(=O)(=O)N2CCN(c3cnccn3)CC2)cc1`, for which the “activity change, negative = inhibition” value was -12.3% (inactive).
Consider `Nc1nc(Nc2ccccc2)nc(NCCO)c1[N+](=O)[O-]`, for which the “activity change, negative = inhibition” value was 1.16% (inactive).
As to `C[N+](C)(CCCCCC[N+](C)(C)CCCN1C(=O)c2cccc3cccc(c23)C1=O)CCCN1C(=O)c2cccc3cccc(c23)C1=O`, the Potency is 5.01 µM (active).
As for `COc1ccc(C(=O)Nc2ccc(S(=O)(=O)NC(C)C)cc2)cc1`, the “activity change, negative = inhibition” value was -1.9% (inactive).
As to `COc1ccc(CCNC(=O)c2ccccc2OCc2ccccc2)cc1`, the “activity change, negative = inhibition” value was -30% (inactive).
